Pf growth 48h – P. falciparum growth inhibition at 48 hours (one generation). P. falciparum luciferase growth in erythrocytes, 48 h. Potency, µM (top dose mostly 28.7 µM), without a hit: at the highest dose activity change, negative = inhibition, actives largely listed as inhibitors. hit rate 5.9% among 310,000. AID 504832; active means well fitted inhibition curve with a large enough effect; inconclusive means small, poorly fitted or top-dose-only effect, or another doubt; inactive means no such curve, though single readings can be large or run the other way; further: potency means the concentration at half of the fitted maximal effect; on the % scale 0 is the no-effect control and ±100 the full control effect
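In quantitative HTS format, infected erythrocytes bearing luciferase-reporter parasites were treated for a single generation at 37 C. Luminescence after adding detection reagent served as the growth measure.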
NS1 inh – blocks influenza NS1 protein function | Potency, µM (series often up to 46.1 µM), without a hit: at the top dose activity, positive = more growth | hit rate 0.4% among 270,000; further: potency means the concentration at half of the fitted maximal effect; actives are rising curves; nearly all actives have a fitted effect of over 50% in size
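In this qHTS, NS1 from influenza A is expressed in budding yeast, where it slows growth. Cells are switched from glucose to 2% galactose medium (pH 6.0, -URA), treated with compound, and growth recovery is read at OD600.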
Pf growth 96h – inhibits malaria parasite growth, 96 h; AID 504834; hit rate 6.9% among 320,000; Potency, µM (titrated, usually from 28.7 µM), inactives show at the highest dose activity change, negative = inhibition, hits mostly inhibitors; P. falciparum luciferase reporter growth, 96 h; active means well fitted inhibition curve with a large enough effect; inconclusive means small, poorly fitted or top-dose-only effect, or another doubt; inactive means no such curve, though single readings can be large or run the other way; further: potency means the concentration at half of the fitted maximal effect; on the % scale 0 is the no-effect control and ±100 the full control effect
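Two parasite generations (96 h, 37 C, 5% CO2) of compound exposure in infected erythrocytes (0.05% parasitemia, 2% hematocrit). Luciferase-reporter P. falciparum; decreased luminescence indicates inhibited growth, aimed at apicoplast-acting delayed death.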
Shiga toxin inh – blocks Shiga toxin action in Vero cells; Vero cells, Shiga toxin protein synthesis inhibition reporter; inhibition, % at 38.7 µM; hit rate 9.2% among 290,000; AID 2315; in the data active means inhibition mostly above about 28%, no sharp cut-off; inactive means mostly below about 43%; further: 0% is about no effect
Cycloheximide cs – affects cycloheximide protein synthesis inhibition readout, counter-screen; hit rate 12% among 300,000; cell reporter, cycloheximide protein synthesis inhibition counterscreen; max response, %; AID 2314; in the data active means max response mostly above about 13%, no sharp cut-off; inactive means mostly below about 14%; further: read at 38.3 µM for the half of the compounds with a filed dose; 0% is about no effect
SARS PLP yeast – inhibitors of SARS-CoV papain-like protease in yeast. S. cerevisiae expressing SARS-CoV PLpro, growth rescue. hit rate 0.19% among 330,000. Potency, µM (series often up to 32.9 µM), inactives show at the top dose activity, positive = growth rescue, usual class: activators. AID 485353; further: potency means the concentration at half of the fitted maximal effect; 0% is about no effect; nearly all actives have a fitted effect of over 55% in size
The depositor's hits bear a star; ? = inconclusive; / = no result given; [ ] = dose if it differs, or a comment. A selection: hits, their analogues and other compounds. The true share with any hit is near 21%. Unless noted, the call rests on the fitted dose curve.

SMILES	Pf growth 48h	NS1 inh	Pf growth 96h	Shiga toxin inh	Cycloheximide cs	SARS PLP yeast
CN(C(=O)CSc1nc2c(cnn2-c2ccccc2)c(=O)[nH]1)C1CCS(=O)(=O)C1 (stereo unspecified)	-1%	2%	?	-5	-2	0%
CC1(C)SC2[C@@H](N=CN3CCCCCC3)C(=O)N2[C@H]1C(=O)O (stereo partly specified)	?	/	17µM*	/	/	/
O=C(N/N=C\c1ccc(CNS(=O)(=O)c2ccccc2)o1)C(=O)Nc1ccc(F)cc1	44%	2%	0%	-4	14*	7%
Cc1cccc(OCCNc2cc(N3CCN(C)CC3)ccc2[N+](=O)[O-])c1	1%	0%	5%	-14	-3	4%
COc1ccc(CNC(=O)CCCn2nc(C)n3c(cc4sccc43)c2=O)cc1	11%	13%	-13%	-8	-8	1%
O=C(CC12CC3CC(CC(C3)C1)C2)Nc1ccccc1N1CCOCC1	?	/	?	-3	-3	-8%
Cc1cc(NC(=O)CCCn2cc([N+](=O)[O-])cn2)n(Cc2ccc(F)cc2)n1	-19%	/	?	-3	11	-3%
COc1cccc(CN(C)C(=S)Nc2ccc(C)c(C)c2)c1	8%	/	-4%	-4	4	2%
Cc1cc(Cl)ccc1NC(=O)CN1CCCC1	-8%	6%	-29%	-4	3	4%
CCN(CC)C(=S)SC1CCCCN(C(=O)c2ccccc2)C1=O (stereo unspecified)	-1%	-6%	28%	57*	36*	-1%
Cc1ccc(-n2c(C)cc(C(=O)COC(=O)c3c(C)noc3C)c2C)cc1	227%	-61%	389%	104*	39*	-26%
O=C(CCCc1ccccc1)c1ccccc1	194%	1%	268%	97*	46*	-15%
Cc1cccc(C)c1NC(=O)CNC(=O)Cn1nc(C)c(C)c(C#N)c1=O	?	/	?	/	/	-1%
Cc1ccc2c(C)c(C(=O)NCc3ccc(S(N)(=O)=O)cc3)oc2c1	-9%	-4%	12%	-11	-3	0%
O=C(Nc1ccccc1C(=O)N1CCCCC1)c1cccs1	17%	0%	6.6µM*	-9	-1	1%
COc1ccc(-n2c3nc4ccccc4nc3c3c(=N)oc(C)nc32)cc1	29%	10%	7%	-8	-5	5%
CSc1nnc(SCC#N)s1	33%	2%	40%	-4	-2	3%
COc1ccc(C(=O)n2c(-c3ccco3)nc3ccccc32)cc1	82%	-163%	2.1µM*	37	31*	-16%
O=C(NC1CCCC1)C(c1ccncc1)N(C(=O)c1ccco1)c1ccc(Cl)cc1 (stereo unspecified)	0%	-14%	?	-3	-6	1%
O=C(CCl)N(C/C=C/c1ccccc1)c1ccc2c(c1)OCCO2	?	/	?	164*	52*	-7%
CC(=O)c1cccc(NC(=O)C(C)OC(=O)c2ccc(Br)o2)c1 (stereo unspecified)	-7%	/	-14%	/	/	-3%
Cc1ccc(C(=O)NCCOc2ccc(Cl)cc2)cc1	5%	-44%	7%	51*	32*	1%
Cc1ccc(NC(=O)c2ccc(Nc3c([N+](=O)[O-])cc([N+](=O)[O-])cc3[N+](=O)[O-])cc2)cc1	5.2µM*	23%	22%	-15	-4	5%
COc1ccc(-n2nc(C(=O)NCC(=O)N3CCC(C)CC3)c3ccccc3c2=O)c(OC)c1	?	6%	22%	40	16*	2%
CCc1ccccc1N(CC(=O)Nc1cccnc1)S(=O)(=O)c1ccccc1	?	-9%	?	-13	-1	4%
Cc1cc(C)nc(NS(=O)(=O)c2ccc(NC(=O)c3cc(=O)c4ccccc4o3)cc2)n1	20%	-16%	-25%	21	3	22%
COc1ccc(NC(=O)Nc2ccccc2SC)c(OC)c1	-4%	5%	0%	29	-1	0%
O=C(/C=C/c1ccccc1)NC(=S)Nc1ccccc1	18%	-13%	3%	/	25*	8%
CCN(c1ccccc1)S(=O)(=O)c1ccc(C(=O)Nc2nnc(COC)o2)cc1	?	-15%	?	-39	-7	-4%

Screening data (PubChem)
